# An excerpt weighted towards active compounds, which were near 11% of everything screened.
# NS1 inh = qHTS Assay for Inhibitors of Influenza NS1 Protein Function; Potency, µM (top dose mostly 46.1 µM), without a hit: at the highest dose activity, positive = more growth; 0.4% of 270,000 active; AID 2326, 2010; calls by dose curve; also: actives are rising curves; nearly all actives have a fitted effect of over 50% in size
#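 Recovery from NS1-induced slow growth read by OD600 in budding yeast switched to galactose assay medium (pH 6.0, -URA) at 1:100 dilution. Compound 23 nl per well; the matching strain lacking NS1 serves as control.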
# Pf growth 96h = Primary qHTS for delayed death inhibitors of the malarial parasite plastid, 96 hour incubation. P. falciparum luciferase reporter growth, 96 h. Potency, µM (doses to about 28.7 µM), without a hit: at the highest dose activity change, negative = inhibition, actives largely listed as inhibitors. 6.9% of 320,000 active. AID 504834, 2011; also: % is scaled to controls: 0 for no effect and ±100 for the full control effect
#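 96 h incubation, 37 C, 5% CO2, of luciferase-reporter P. falciparum-infected RBCs (2% hematocrit, 0.05% parasitemia final) with test compounds; endpoint luminescence.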
# Pf growth 48h = Primary qHTS for delayed death inhibitors of the malarial parasite plastid, 48 hour incubation; Potency, µM (series often up to 28.7 µM), for the others: at the top dose activity change, negative = inhibition, most hits filed as inhibitors; 5.9% of 310,000 active; AID 504832, 2011; P. falciparum luciferase growth in erythrocytes, 48 h; also: % is scaled to controls: 0 for no effect and ±100 for the full control effect
#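 Parasite viability was followed by luminescence of a genomically integrated firefly luciferase. Cultures held 0.1% parasitemia at 2% hematocrit (final), incubated under 5% CO2 at 37 C.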
# Sm TGR block = qHTS Assay for the Inhibitors of Schistosoma Mansoni Peroxiredoxins; 3% of 360,000 active; Potency, µM (doses to about 114 µM), without a hit: at the top dose activity change, negative = inhibition, actives largely listed as inhibitors; purified TGR, DTNB reduction, TNB absorbance 405 nm; also: % is scaled to controls: 0 for no effect and ±100 for the full control effect; nearly all actives have a fitted effect of over 60% in size
#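 TGR 20 nM + NADPH 100 uM (dispensed conc.), cpd preinc 15 min RT; start with NADPH (500 uM addition) then DTNB (15 mM addition). Kinetic TNB absorbance, 405 nm filter. Four-parameter Hill fit across titration.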
# AMA1-RON2 inh = qHTS for Inhibitors of AMA1-RON; Towards Development of Antimalarial Drug Lead: Primary Screen; Plasmodium falciparum AMA1 (3D7) - RON2 peptide interaction; AlphaScreen AMA1-biotinylated RON2 peptide binding; Potency, µM (top dose mostly 58.2 µM), inactives show top-dose activity change, negative = inhibition, most hits filed as inhibitors; 0.2% of 360,000 active; AID 720542, 2013;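 also: 0% = vehicle wells and -100% = peptide control; nearly all actives have a fitted effect of over 45% in size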
#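 AMA1 (3D7) with his tag at 25 nM final met compounds first, then biotinylated RON2 peptide at 25 nM; detection used donor plus acceptor beads, 10 µg/mL apiece, read by AlphaScreen after 30 min at room temperature.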
# Starred values were filed as active, the others as inactive; ? = inconclusive; / = no result shown. Unless noted, calls follow the shape of the dose curve; as a rule, active = well fitted curve in the direction sought with a large enough effect; inconclusive = small, poorly fitted or top-dose-only effect, or another doubt; inactive = no such curve, though single readings can be large; an effect the other way counts as inactive or inconclusive. Potency is read from the fitted curve at half-maximal effect.
SMILES,NS1 inh,Pf growth 96h,Pf growth 48h,Sm TGR block,AMA1-RON2 inh
CC1Cc2ccccc2N1S(=O)(=O)c1cccc(C(=O)N2Cc3ccccc3CC2C(N)=O)c1 (centres undefined),/,13.1µM*,?,-13.2%,6.8%
NC(=O)c1cc(S(=O)(=O)NCc2cccs2)cs1,-8.4%,8.28µM*,41.9%,-5.4%,4.4%
CCOC(=O)c1cc2c(=O)[nH]ccc2nc1C(F)(F)F,0.9%,6.57µM*,?,-7.0%,-12.7%
CCOC(=O)c1sc2nc(NC(=O)COc3ccccc3)sc2c1C,-4.5%,1.65µM*,/,-2.6%,12.9%
COc1ccc(CNC(=O)CCC2N=C3c4ccccc4N=C(SCC(=O)NCC4CCCO4)N3C2=O)cc1 (centres undefined),5.0%,13.1µM*,?,1.3%,10.4%
Cn1c(=O)oc2cc(S(=O)(=O)NCCN3CCc4ccccc4C3)ccc21,5.8%,8.28µM*,13.6%,3.6%,8.7%
COCCn1c(-c2ccc(Br)cc2)csc1=Nc1cccnc1,/,?,?,-12.5%,?
COc1ccc(CCNC(=O)Cn2cnc3scc(-c4ccccc4)c3c2=O)cc1OC,2.4%,?,-28.5%,4.5%,-12.1%
COc1ccc(CN2CCc3ccccc3C2)c(OC)c1,1.7%,-20.0%,26.6%,2.2%,-7.7%
CCOC(=O)c1c(C)[nH]c(C(=O)OCC(=O)Nc2ccc(OCC)cc2)c1C,4.7%,/,37.0%,2.3%,-5.6%
CC1(C)CC(=O)C2=C(C1)N(c1ccc(F)cc1)C(=O)CC2c1ccsc1 (centres undefined),5.6%,3.29µM*,/,4.5%,-0.2%
CCn1cc(/C=C/c2cc[n+](C)cc2)c2ccccc21,5.7%,0.208µM*,0.37µM*,-20.6%,3.8%
CCOC(=O)c1sc(NC(=O)c2cccc(S(=O)(=O)N3c4ccccc4CC3C)c2)cc1C (centres undefined),22.2%,?,2.94µM*,1.2%,-3.2%
CC(C)(C)CN1C(N)=NC[C@H]1Cc1ccc(O)cc1,0.0%,4.65µM*,?,19.6%,2.8%
COC(=O)[C@@]1(Cc2ccc(F)cc2)[C@H]2c3cc(C(=O)N4CCCC4)n(CCc4ccccn4)c3C[C@H]2CN1C(=O)c1ccccc1,-43.2%,2.08µM*,3.29µM*,-25.8%,11.2%
O=S(=O)(NCc1cccs1)c1ccc(Br)s1,-15.0%,21.1%,15.1%,-11.3%,/
Cc1cc(-n2c(SCC(=O)Nc3ccc(Br)cc3)nc3n[nH]c(C)c3c2=N)ccc1Cl,-2.4%,43.8%,?,-4.2%,-8.0%
CC(=O)c1c(C)[nH]c(C2=NNC(=NC(C)(C)C)SC2)c1C,/,2.62µM*,0.4%,-32.6%,24.8%
COC(=O)[C@@]1(Cc2ccc(F)cc2)[C@H]2c3cc(C(=O)N(C)C)n(CCc4ccccn4)c3C[C@H]2CN1C(=O)c1ccccc1,-22.7%,3.29µM*,2.62µM*,-11.7%,6.1%
CCOc1ccc(C(=O)CCN2CCCCCC2)cc1,-54.0%,0.0%,-4.2%,0.316µM*,12.2%
O=C(C1CC1)N1CCCC(c2ccc(Cl)cc2)=N1,/,-7.3%,46.2%,1.4%,-4.5%
O=C(COC(=O)/C=C/c1ccccc1)NCCNC(=O)COC(=O)/C=C/c1ccccc1,/,-11.8%,37.4%,5.4%,-14.7%
c1coc(CNc2ncnc3[nH]ncc23)c1,16.2%,5.8%,?,-1.1%,-1.4%
CCN1C(=O)/C(=C\N2CCCCCC2)SC1=S,-18.3%,11.7µM*,?,-2.3%,-21.3%
COC(=O)C(=O)/C=C(\O)c1c(C)cc(C)cc1C,-2.3%,14.7%,3.2%,2.5%,17.4%
SMILES,NS1 inh,Pf growth 96h,Pf growth 48h,Sm TGR block,AMA1-RON2 inh
COc1ccc(-c2oc3c(c2C#CCCCCO)C(OCCO)CC3)cc1 (centres undefined),/,/,/,/,-11.6%
Cc1cc(C)c2nc(N(CCCN(C)C)C(=O)C3=COCCO3)sc2c1,/,?,11.7µM*,-0.2%,-4.3%
CCOc1cc(N(CC)CC)ccc1/C=C(/C#N)c1nc2ccccc2[nH]1,3.2%,8.28µM*,-18.9%,11.9%,-13.1%
c1cc(CSSCc2ccncc2)ccn1,-38.2%,/,/,/,/
C=CCC1(Cl)C(=O)C(Cl)=C(N2CCN(C)CC2)C1(OC)OC (centres undefined),8.2%,?,1.7%,3.2%,-9.2%
O=C(COC(=O)/C=C/c1ccco1)NCc1ccco1,3.8%,13.1%,19.1%,?,-12.4%
Cc1ccccc1OCC(=O)Nc1nnc(SCc2cc(=O)n3cccc(C)c3n2)s1,/,/,/,1.2%,/
Cc1ccc(NC(=O)CC(=O)Nc2ccc(C)c(C)c2)cc1C,-7.2%,6.3%,26.2%,-1.3%,1.7%
Cc1cccc(N2CCN(C(=O)CCS(=O)(=O)c3ccc4c(c3)NC(=O)CO4)CC2)c1C,-1.5%,0.2%,-19.5%,-1.1%,-11.1%
COc1cc(NC(=O)C(NS(=O)(=O)c2ccc3c(c2)CCCC(=O)N3)C(C)C)cc(OC)c1 (centres undefined),/,/,/,-7.6%,/
CC(C)OC(=O)c1ccccc1C(=O)c1ccc(N)c([N+](=O)[O-])c1,1.8%,71.0%,?,/,-14.0%
Cc1ccc(CNC(=O)CSc2nc3n[nH]c(C)c3c(=N)n2-c2cccc(C)c2)cc1,17.3%,9.28µM*,/,-0.6%,39.0%
O=C(CC(=O)c1c(F)cccc1Cl)c1ccccc1O,-110.2%,?,11.7µM*,-18.9%,37.1%
Cc1cc([N+](=O)[O-])nn1CC(=O)N1CCN(Cc2ccccc2)CC1,/,10.4µM*,?,1.2%,-1.4%
COc1cccc(CN(C)C(=O)c2cc(COc3ccc(-n4cncn4)cc3)on2)c1,-21.9%,-18.4%,?,-15.7%,-2.4%
O=C1N(c2ccccc2)c2ccccc2C1(Cc1ccncc1)Cc1ccncc1,-15.2%,?,?,0.4%,3.6%
C=C(C)COc1ccc(-c2ncncc2-c2ccc(Cl)cc2)c(O)c1,-11.8%,2.33µM*,5.22µM*,-9.2%,47.4%
CCOC(=O)C1=C(c2ccccc2)O/C(=C(/C#N)C(F)(F)F)S1,10.1%,/,9.28µM*,-22.5%,/
CC(=O)Oc1ccc2c(C)c(CC(=O)N3CCN(C(=O)C4COc5ccccc5O4)CC3)c(=O)oc2c1C (centres undefined),-19.6%,?,11.7µM*,-19.6%,-5.5%
C=C(C(=O)Nc1ccccc1)c1ccc(C)cc1,/,47.1%,?,-0.6%,9.2%
Cc1cn2c(=O)cc(COc3ccc(NC(=O)c4ccccc4C)cc3)nc2s1,/,/,/,1.8%,/
Cc1ccc(C)c(NC(=O)C(=O)NCCc2csc3nc(-c4ccccc4C)nn23)c1,/,/,/,3.1%,/
CCNc1nc(NCc2ccccc2)nc(Oc2ccc(=O)[nH]n2)n1,-1.0%,-19.9%,1.04µM*,1.5%,-20.4%
CC(C)(C)c1ccc(C(=O)NCC(=O)N2CCCCCC2)cc1,14.5%,-2.7%,-0.1%,4.9%,0.2%
Cc1cc(C)c(NC(=O)CN(C)S(=O)(=O)c2ccc3c(c2)c(=O)n(C)c(=O)n3C)c(C)c1,/,/,/,0.6%,/
N#CC(=C1CCCC1)c1nc(-c2ccccc2O)cs1,1.5%,41.0%,-30.5%,25.1µM*,5.0%
Cc1ccc(N=C2NC(=O)/C(=C\c3ccco3)S2)cc1,-7.3%,?,?,-28.1%,-4.2%

# Screening results deposited in PubChem BioAssay by National Center for Advancing Translational Sciences (NCATS).
